Source: PubChem (National Center for Advancing Translational Sciences (NCATS))
In the library only some 7.3% were active in any assay of this set; here they are far more common.
SNCA expr inhib: SNCA gene expression inhibition | HEK-293 SNCA-luciferase knock-in, luminescence, 24 h | Potency, µM (top dose mostly 57.2 µM), without a hit: top-dose activity change, negative = inhibition, hits mostly inhibitors | AID 1671194 | 140,000 tested, 0.17% active;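 note: potency is the fitted concentration of half-maximal effect; plate controls were DMSO cells for no effect and cell-free wells for full effect; nearly all actives have a fitted effect of over 45% in size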
HEK293 tox: kills HEK 293 cells; Potency, µM (titrated, usually from 115 µM), inactives show at the highest dose activity change, negative = cytotoxicity, hits mostly inhibitors; AID 1345083; 94,000 tested, 6.6% active; HEK 293 viability, ATP luminescence (CellTiter-Glo), 48-72 h; note: potency is the fitted concentration of half-maximal effect; nearly all actives have a fitted effect of over 60% in size
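Viability of HEK 293 cells, plated at 250 cells/well, was judged by cellular ATP after compound treatment for 48 or 72 hr. Luminescence was imaged 10 min after CellTiter-Glo addition at room temperature.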
IP6K1 inhibitor: blocks human inositol hexakisphosphate kinase 1 | Q92551 | activity change, % (series mostly up to about 58 µM) | 140,000 tested, 0.81% active | IP6K1 kinase, ADP-Glo luminescence, 2 h; hits give low values | AID 1645851; in the data active = activity change below about -25%
Target sequence (Q92551 whole entry, looked up): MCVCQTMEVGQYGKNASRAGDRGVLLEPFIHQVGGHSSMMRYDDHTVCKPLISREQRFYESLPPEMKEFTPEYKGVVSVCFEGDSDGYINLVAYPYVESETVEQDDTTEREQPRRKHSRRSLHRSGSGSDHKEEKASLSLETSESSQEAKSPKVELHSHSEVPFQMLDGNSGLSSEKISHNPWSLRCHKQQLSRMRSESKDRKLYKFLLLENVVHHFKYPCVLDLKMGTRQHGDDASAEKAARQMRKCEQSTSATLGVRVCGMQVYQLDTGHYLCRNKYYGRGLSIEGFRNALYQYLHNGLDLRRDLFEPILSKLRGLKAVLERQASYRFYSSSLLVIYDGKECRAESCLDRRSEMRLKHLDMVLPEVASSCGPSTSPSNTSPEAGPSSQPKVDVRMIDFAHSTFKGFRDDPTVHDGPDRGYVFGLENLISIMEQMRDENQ
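ADP-Glo luminescence measures ADP made by human IP6K1 during a 2 h RT reaction with ATP/IP6 (mix at 1.3 mM/130 uM); top library doses 57.5 and 19.1 uM final.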
SNCA viab count: reduces viability of HEK-293 SNCA reporter cells; HEK-293-SNCA-luc viability, GF-AFC fluorescence, 24 h; Potency, µM (top dose mostly 57.1 µM), for inactives: at the top dose activity change, negative = cytotoxicity, hits mostly cytotoxic; 150,000 tested, 0.12% active; AID 1671193;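 note: potency is the fitted concentration of half-maximal effect; 0% = DMSO-treated cells and -100% = medium-only wells without cells; nearly all actives have a fitted effect of over 30% in size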
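HEK-293-SNCA-luc cells (1500/well) plated 24 h, then exposed 24 h to a dilution series; GF-AFC added 30 min at 37C, fluorescence 405/540 nm; normalised to medium-only and DMSO wells, Hill fit.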
FLuc inh: Photinus pyralis luciferase inhibition. P08659. purified P. pyralis luciferase, luminescence, biochemical. Potency, µM (top dose mostly 115 µM), hits mostly inhibitors. 76,000 tested, 2.5% active; note: potency is the fitted concentration of half-maximal effect; nearly all actives have a fitted effect of over 65% in size
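Inhibitors were tested against purified firefly luciferase in a biochemical, low-substrate format (both substrates at 10uM) and luminescence measured with a CCD imager.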
3T3 cytotox: kills NIH 3T3 cells; NIH 3T3 viability, CellTiter-Glo ATP luminescence, 48-72 h; Potency, µM (highest dose often 96.7 µM), for the others: at the top dose activity change, negative = cytotoxicity, actives largely listed as inhibitors; 94,000 tested, 4.3% active; AID 1345082; note: potency is the fitted concentration of half-maximal effect; nearly all actives have a fitted effect of over 55% in size
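Luminescent ATP readout (CellTiter-Glo, 10 min RT) after 48 or 72 hr compound exposure of NIH 3T3 cells seeded at 400 cells/well in 1536-well format; quantitative HTS.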
* = called active by the depositor; i = inactive; ? = inconclusive; . = no result given; [ ] = remark or other dose. Unless noted, calls come from the whole dose curve; as a rule, active = well fitted curve in the direction sought with a large enough effect; inconclusive = small, poorly fitted or top-dose-only effect, or another doubt; inactive = no such curve, though single readings can be large; an effect the other way counts as inactive or inconclusive. Unless noted, % is set by controls: 0 for no effect and ±100 for the full control effect.

SMILES | SNCA expr inhib | HEK293 tox | IP6K1 inhibitor | SNCA viab count | FLuc inh | 3T3 cytotox
Cn1nc(C2CCCC2)cc1NC(=O)C1CC1 | 9.7%[87.6 µM] | 3.3%[172 µM] | 11.1 | -2.4%[87.6 µM] | . | -14.1%[138 µM]
COc1ccc(CN2CC(c3ncc4c(-c5ccccc5)nccn34)C2)cc1O | -0.3%[87.6 µM] | ? | -3.5 | -12.2%[87.6 µM] | i | 89.1µM*
c1ccc(CCCCn2ccnc2-c2cc3n(n2)CCCNC3)cc1 | 17.4% | -28.8% | -15.2 | -18.9% | i | ?
O=C(NCCCc1ccccc1)C1CCN(Cc2ccccc2-c2ccccc2F)CC1 | . | 22.4µM* | 6.5 | . | . | ?
CCOC(=O)C1(Cc2cccc(C(F)(F)F)c2)CCN(Cc2ccc(COC)o2)CC1 | -27.5% | ? | -0.3 | -14.1% | i | ?
CCC1Oc2ccc(NC(=O)c3c(F)cccc3F)cc2CN(Cc2ccc3c(c2)OCO3)C1=O (configuration not stated) | -2.0% | ? | -12.2 | 3.1% | i | ?
O=C(NC1CC1)c1ccc2c(c1)OCCN(c1cccc(OC(F)(F)F)c1)C2 | -4.9%[87.6 µM] | ? | -6.8 | 5.3%[87.6 µM] | i | ?
CC(C)CNC(=O)c1cc(-c2cccnc2)nc2c1cnn2C | -4.9%[87.6 µM] | ? | 0.2 | -15.1%[87.6 µM] | . | ?
O=C(NCc1ccc(F)cc1)c1cc(-c2ccc(Cl)cc2Cl)c2cccn2n1 | -7.1% | ? | -5.9 | 3.4% | . | -29.3%
O=C(NCc1cccnc1)c1cn2cc(-c3ccc(C(F)(F)F)cc3)sc2n1 | 87.6% | 20µM* | 4.4 | -17.4% | . | ?
CC(C)c1nc2c(c(-c3ccc(O)cc3)n1)CCN(Cc1ccccc1C(F)(F)F)CC2 | ? | 35.5µM* | 8.3 | ? | i | 28.2µM*
COc1ccc(C(=O)N2CCCC(n3cc(-c4nc(-c5ccccc5)no4)nn3)C2)cc1F (configuration not stated) | 105.6% | 20µM* | 7.2 | 5.6% | ? | ?
COc1cccc(C(=O)N2CCC3(C2)C(=O)N(CCc2ccccc2)c2ccccc23)c1 (configuration not stated) | ? | 44.7µM* | 11.3 | ? | i | ?
O=C(C1CC1)N1CCCC(C(=O)N2CCCC2c2nc3ccncc3[nH]2)C1 (configuration not stated) | 1.0% | 1.7% | 8.5 | -0.6% | . | -7.5%
COc1cccc(CN2CCc3c(cc(C(=O)Nc4ccc(F)cc4C)n3C)C2)c1 | 185.3% | ? | -2.4 | 2.2% | 25.1µM* | ?
Cc1ccc(C(=O)N2CCC(N3C(=O)c4c(c(C)nn4-c4ccccc4)C3C3CC3)C2)cc1 (configuration not stated) | . | 25.1µM* | -10.3 | . | . | 17.8µM*
CCCCn1c(=O)c(C(=O)N2CCN(C(=O)C(C)(C)C)CC2)nc2cccnc21 | -1.3% | 0.5% | -1.1 | 0.2% | . | -21.9%
Cc1cc(C)c(OCC(=O)N(Cc2cccc(F)c2)Cc2ccco2)c(C)c1 | ? | . | 55.0 | -18.1% | . | .
COCCn1c2c(c(=O)n1-c1ccccc1)CCN(C(=O)COc1ccccc1)C2 | 33.0%[87.6 µM] | -17.4%[172 µM] | 10.8 | 4.0%[87.6 µM] | i | ?
COc1ccc(CN2CCCC23Cc2ccccc2CNC3=O)cn1 (configuration not stated) | 9.0% | -29.6% | -13.2 | -8.4% | . | -21.6%
COc1ccccc1-c1[nH]nc2ncc(-c3ccccc3C)nc12 | -21.9%[87.6 µM] | 50.1µM* | 25.4 | 3.8%[87.6 µM] | i | 50.1µM*
O=S(=O)(N[C@H]1CO[C@H]2[C@@H]1OC[C@@H]2Nc1nccc(-c2cccs2)n1)c1cccs1 | -17.4% | 28.2µM* | 3.1 | -10.9% | i | ?
COC[C@@H]1CN(Cc2c(OC)cccc2OC)C[C@H]1c1ccncc1 | -19.8% | 35.5µM* | 7.7 | -2.5% | i | ?
Cc1cc(-c2cc3c(cn2)CN(Cc2cccc(F)c2)CCN3)ccn1 | 71.0%[87.6 µM] | 70.8µM* | -13.5 | -12.7%[87.6 µM] | 15.8µM* | ?
O=C(O)C1=NOC2CN(Cc3ccc(F)cc3)CC12 (configuration not stated) | 4.0%[87.6 µM] | 0.4%[172 µM] | 8.2 | 4.5%[87.6 µM] | . | 4.6%[138 µM]
SMILES | SNCA expr inhib | HEK293 tox | IP6K1 inhibitor | SNCA viab count | FLuc inh | 3T3 cytotox
COc1ccc(F)cc1-c1ccc(CN2CCC(NC(=O)NC(C)C)C2)cc1 (configuration not stated) | . | ? | 11.5 | . | . | ?
CCOc1ccc(C(=O)Nc2cccc(-c3nc4cccnc4s3)c2C)cc1OCC | 14.1% | . | 26.8 | -0.4% | . | .
CNC(=O)c1cccc(-c2cnc3[nH]cc(CC(=O)NCC(C)C)c3c2)c1 | 3.7%[87.6 µM] | ? | -2.9 | -16.0%[87.6 µM] | i | 35.5µM*
COc1cc2ccccc2cc1C(=O)Nc1ccc2oc(-c3ccc(Cl)cc3)nc2c1 | 45.3% | . | 23.6 | -4.8% | . | .
N#Cc1ccc2nc([C@H]3CCN(Cc4ccccn4)C3)[nH]c2c1 | -12.1%[87.6 µM] | 100µM* | 6.9 | -6.7%[87.6 µM] | ? | 63.1µM*
O=C1Nc2ccccc2CC12CN(CC1CCCC1)C2 | -23.1%[87.6 µM] | -17.3%[172 µM] | 0.6 | 3.4%[87.6 µM] | . | -3.4%[138 µM]
Cc1nn(-c2ccccc2)c2c1C(C1CC1)N(CC1CN(C(=O)c3ccc(F)cc3)C1)C2=O (configuration not stated) | . | 35.5µM* | 9.9 | . | . | ?
COc1ccc(Cn2c3c(c(=O)n2Cc2ccccc2)CCN(C(=O)CCc2cccnc2)C3)cc1 | 1.9% | i | 5.5 | 0.5% | i | 6.31µM*
COc1ccccc1Nc1ccnc(N2CCCC(C(=O)NCC(F)(F)F)C2)n1 (configuration not stated) | -1.0% | ? | 1.0 | 6.6%[12.5 µM] | . | ?
CCOc1ccc(NC(=O)CC2C(=O)N(c3ccc(C)cc3)C(=O)N2Cc2ccc(OC)cc2)cc1 (configuration not stated) | -9.1% | . | -13.7 | -9.4% | . | .
CC(C)N1C[C@@H]2C[C@H]1C(=O)N(Cc1ccccc1)c1ccccc1O2 | -13.3%[87.6 µM] | ? | 11.9 | -1.5%[87.6 µM] | i | 50.1µM*
O=C(CN1C(=O)C2(CCCCC2)C1c1ccccc1)NCCN1CCCC1 (configuration not stated) | 30.4% | -28.5% | -4.0 | 4.3% | . | -11.3%
Cc1ccsc1C(=O)N1CCC(CCC(=O)N2CCC(Cc3ccccc3)CC2)CC1 | -15.8% | 44.7µM* | 5.7 | -1.2% | i | ?
O=C(c1ccccc1-c1ccccc1F)N(Cc1cccnc1)C1CC1 | -7.6% | ? | 22.4 | -14.9% | i | -21.5%
CC(=O)Nc1ccc(S(=O)(=O)N[C@H]2CO[C@H]3[C@@H]2OC[C@@H]3Nc2nccc(-c3ccco3)n2)cc1 | -19.9% | 25.1µM* | 16.6 | -19.3% | i | ?
